Rab9 prom act: qHTS Assay for Rab9 Promoter Activators; Huh7 Rab9 promoter-luciferase reporter, luminescence, 24 h; Potency, µM (series often up to 9.22 µM), hits mostly activators; actives 2.8% (n = 320,000); AID 485297, 2010; note: nearly all actives have a fitted effect of over 60% in size
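Quantitative HTS format; Huh7 Rab9-luciferase reporter cells (1500/well) receive compound 2 h post-plating, incubate 24 h at 37 °C, then get luciferase reagent for 10 min before luminescence reading.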
ELG1 genotoxic: qHTS screen for small molecules that induce genotoxicity in human embryonic kidney (HEK293T) cells expressing luciferase-tagged ELG1; HEK293T ELG1-luciferase reporter, luminescence, 16 h; Potency, µM (doses to about 46 µM), usual class: activators; actives 1.3% (n = 330,000); AID 504466, 2011; note: nearly all actives have a fitted effect of over 60% in size
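Genotoxicity was scored as increased ELG1-luciferase reporter signal, measured by ONE-Glo luminescence (30 min, room temperature). Compound or vehicle exposure of the HEK293T reporter cells lasted 16 hr at 37°C.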
Luc counter: Counterscreen for Luciferase (Kinase-Glo TM) Inhibition; Potency, µM (series often up to 38.3 µM), hits mostly inhibitors; Luciferin 4-monooxygenase (Photuris pensylvanica), Q27757; Kinase-Glo luciferase, ATP luminescence, 8 min; actives 0.28% (n = 200,000); note: nearly all actives have a fitted effect of over 60% in size
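Recombinant Kinase-Glo luciferase, 10 uM ATP (linear range), luciferin; imidazole pH 7.2 / KCl / MgCl2 / Tween / BSA buffer; 8 min RT; luminescence.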
SMN2 splice up: qHTS Assay for Enhancers of SMN2 Splice Variant Expression | Potency, µM (top dose mostly 46.1 µM), usual class: activators | actives 2.8% (n = 210,000) | HEK293 SMN2-luciferase splicing reporter, luminescence, 30-36 h; note: nearly all actives have a fitted effect of over 55% in size
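HEK293 cells carry an SMN2 […]–luciferase reporter in which exon 7 inclusion puts luciferase in frame. Cells were plated 10-12 h before compound addition, then incubated 30-36 h at 37C. ONE-Glo luminescence was read; sodium butyrate at 4.5 mM final served as control.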
NPC1 promoter act: qHTS Assay for NPC1 Promoter Activators; Huh7 NPC1 promoter luciferase reporter, 24 h; Potency, µM (top dose mostly 9.22 µM), most hits filed as activators; actives 2.4% (n = 320,000); note: nearly all actives have a fitted effect of over 60% in size
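Huh7 reporter cells (NPC1 promoter driving luciferase) are dosed with compound for 24 h at 37 °C, 5% CO2; luciferase detection reagent is then added and luminescence measured after 10 min at ambient temperature.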
FLuc modulator: qHTS profiling assay for firefly luciferase inhibitor/activator using purifed enzyme and Km concentrations of substrates (counterscreen for miR-21 project). Luciferin 4-monooxygenase (Photinus pyralis), P08659. purified FLuc, Km substrates, luminescence inhibition. Potency, µM (top dose mostly 57.5 µM), hits mostly inhibitors. actives 6.9% (n = 360,000); note: nearly all actives have a fitted effect of over 55% in size
Target sequence (P08659 whole entry, looked up): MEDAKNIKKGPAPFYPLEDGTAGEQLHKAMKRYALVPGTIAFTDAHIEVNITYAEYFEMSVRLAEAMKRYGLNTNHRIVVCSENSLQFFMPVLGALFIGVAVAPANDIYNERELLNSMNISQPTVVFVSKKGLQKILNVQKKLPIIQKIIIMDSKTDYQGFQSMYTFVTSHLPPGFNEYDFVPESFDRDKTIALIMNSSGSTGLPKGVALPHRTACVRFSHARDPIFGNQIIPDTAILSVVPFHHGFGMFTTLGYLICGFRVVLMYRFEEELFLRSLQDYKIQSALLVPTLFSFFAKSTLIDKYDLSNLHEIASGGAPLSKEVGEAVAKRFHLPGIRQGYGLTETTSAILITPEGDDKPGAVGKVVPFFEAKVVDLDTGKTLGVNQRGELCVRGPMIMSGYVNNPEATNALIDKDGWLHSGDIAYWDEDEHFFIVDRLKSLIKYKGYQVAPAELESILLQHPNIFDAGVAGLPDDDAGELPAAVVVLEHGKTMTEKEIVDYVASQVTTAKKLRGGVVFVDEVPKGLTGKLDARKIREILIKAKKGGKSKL
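Purified P. pyralis luciferase (10nM final) with 10uM D-luciferin and 10uM ATP (Km levels) in 50mM Tris acetate pH 7.5, 10mM Mg acetate, 0.01% Tween-20, 0.05% BSA; qHTS 6-point titration, ~60 µM downward; luminescence read.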
Numbers stand for hits; . = inactive; ? = inconclusive; / = no result given; [ ] = dose if it differs, or a comment. Compounds with a hit are over-represented: about 7.5% of the library has one in this group of screens. Calls come from the whole dose curve; as a rule, active = well fitted curve in the direction sought with a large enough effect; inconclusive = small, poorly fitted or top-dose-only effect, or another doubt; inactive = no such curve, though single readings can be large; an effect the other way counts as inactive or inconclusive.

SMILES	Rab9 prom act	ELG1 genotoxic	Luc counter	SMN2 splice up	NPC1 promoter act	FLuc modulator
CC1CCCN(C(=O)COC(=O)c2ccc3[nH]c4c(c3c2)CCCC4)C1 (stereo unspecified)	.	.	/	/	.	?
Clc1ccc(Nc2ccc(-n3ccnc3)nn2)cc1Cl	.	.	.	.	.	26.9µM
Cc1cc(C(=O)Nc2sc(C)c(C)c2C#N)no1	.	11µM	.	/	.	19µM
O=C(O)COc1ccc(/C=N/NC(=O)c2cn(-c3ccccc3)nc2-c2ccccc2)cc1	.	.	/	/	.	4.8µM
COc1cccc(Cn2c(=O)n(-c3cccc(Cl)c3C)c(=O)c3c4c(sc32)CN(C(C)=O)CC4)c1	/	/	/	/	/	.
CCCn1c(=O)c(C(=O)Nc2ncccc2O)c(O)c2ccccc21	.	.	/	/	.	.
CC(NC(=O)C1CCN(S(=O)(=O)c2cccs2)CC1)c1cccc(Cl)c1 (stereo unspecified)	.	.	/	/	.	/
CCOc1ccc(C(=O)c2oc3ccccc3c2NC(=O)Cc2coc3ccc(CC)cc23)cc1	/	/	/	.	/	.
CCOc1ccc(NC(=O)Cn2c(=O)n(Cc3ccc(C(=O)NCc4ccc(C)cc4)cc3)c(=O)c3ccccc32)cc1	/	/	/	.	/	.
Cc1ccc(NC(=O)C2CC2c2ccccc2)c([N+](=O)[O-])c1 (stereo unspecified)	.	?	/	/	?	19µM
CCOC(=O)C1CCCN(C(=O)c2cc(COc3ccc(C)nc3)on2)C1 (stereo unspecified)	.	.	/	/	.	?
O=C(c1ccco1)N(CCCN1CCOCC1)c1nc(-c2ccc(F)cc2)cs1	.	.	.	.	.	.
COCCCNC(=O)/C(C#N)=C/c1ccc(F)cc1	.	.	.	.	.	.
Cc1cc(NC(=O)c2ccccc2)ncc1NC(=O)c1ccco1	1.4µM	1.6µM	2.2µM	8.9µM	2µM	11µM
Nc1c(C(=O)NCC2CCCO2)sc2nc3c(c(-c4ccco4)c12)CC/C3=C\c1ccco1 (stereo unspecified)	.	.	.	.	.	5.4µM
COC(=O)c1ccccc1NC(=O)c1ccc2c(Cl)c3c(nc2c1)CCCC3	/	/	/	.	/	12µM
O=C(c1cc(-c2ccc(Br)cc2)on1)N1CCCC1	0.501µM	2.06µM	/	/	0.631µM	1.51µM
Cc1c(CC(=O)N[C@@H](C)C(=O)O)c(=O)oc2cc3c(cc12)CCC(C)(C)O3	.	.	/	/	.	?
CCCCNC(=O)C1CCC(Cn2c(=O)c3sccc3n(CC(=O)Nc3ccccc3)c2=O)CC1 (stereo unspecified)	/	/	/	/	/	.
C=CCn1c(SCCNC(C)=O)nc2cc(-c3ccccc3)sc2c1=O	.	.	/	/	.	?
CCC(C)c1ccc(NC(=O)Nc2cccnc2)cc1 (stereo unspecified)	4.47µM	?	/	/	1.78µM	1.69µM
CCc1cc(C(=O)Nc2sc(C)c(CC)c2C#N)no1	/	/	/	.	/	15µM
CCC(C)OC(=O)c1[nH]c2c(c1C)C(=O)CC(c1ccc(N(C)C)cc1)C2 (stereo unspecified)	3.2µM	?	.	.	?	11µM
CCOC(=O)Cn1cnc2c(sc3nc(C)cc(C)c32)c1=O	?	?	/	/	?	12µM
O=C(OCC1CC(c2ccccc2)=NO1)c1ccc(Cl)cc1 (stereo unspecified)	.	.	.	.	.	.
SMILES	Rab9 prom act	ELG1 genotoxic	Luc counter	SMN2 splice up	NPC1 promoter act	FLuc modulator
CCc1ccc(Cn2c(CNS(=O)(=O)c3ccc(F)c(Cl)c3)nc3cccnc32)cc1	/	/	/	/	/	.
CCCCn1c(N)c(N(CC(C)C)C(=O)CC2CCCCC2)c(=O)[nH]c1=O	.	.	/	/	.	.
COc1cc(Cl)ccc1OCc1cc(C(=O)NC(C)Cc2cnccn2)no1 (stereo unspecified)	1.1µM	?	/	/	2.5µM	6.7µM
O=C(Nc1ncc([N+](=O)[O-])s1)c1ccco1	1.1µM	2.6µM	/	/	1.6µM	11µM
COc1ccc([C@]23Cc4cc(OC)c(OC)cc4C(O2)C2=C(CC(C)(C)CC2=O)O3)cc1	.[1.84 µM]	/	/	/	.[1.84 µM]	.[11.5 µM]
CCN(c1ccc(NC(=O)CN2C(=O)NC3(CCOc4ccccc43)C2=O)cc1)C(C)C (stereo unspecified)	.	.	.	.	.	16.9µM
CCOC(=O)Cc1csc(NC(=O)Nc2cccs2)n1	.	.	/	/	?	21µM
